From PubChem
LMP1 NFkB inh = Epstein-Barr LMP1 NF-kappaB reporter inhibition. LMP1-induced NF-kappaB luciferase reporter cells, luminescence. inhibition, % at 12.5 µM. actives 0.69% (n = 350,000). AID 504558; in the data active means inhibition above about 41%;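 further: 0% = neutral control wells and 100% = reference inhibitor control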
TROY signal inh = inhibitors of TROY-dependent NF-kB signaling. inhibition, % at 10 µM. Q293 LMP1-TROYcd NF-kB luciferase reporter, 4 h. actives 0.98% (n = 360,000);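 active means compounds whose plate-normalised and pattern-corrected inhibition of the luciferase reporter signal at the single screening dose is 50% or more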
MITF TRPM1 inh = reduces MITF-dependent TRPM1 promoter luciferase signal; actives 0.83% (n = 330,000); SK-MEL-5 TRPM1 promoter luciferase, 24 h; inhibition, % at 12.5 µM; AID 488899;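 active means mean inhibition across replicates of 60% or more, whatever share of single replicates reaches that level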
Shn3 inh set2 = Schnurri-3 reporter inhibition in Clone20 osteoblasts. inhibition, % at 12.5 µM. Clone20 osteoblast Shn3 3'UTR firefly luciferase, 24 h. actives 0.52% (n = 360,000). AID 588674;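 active means mean inhibition of at least 75% with every replicate also reaching 75%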;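 further: 0% = median of neutral control wells and 100% = pilot-screen positive control compound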
Peg3 promoter = Peg3 promoter activity inhibition; HeLa PEG-Prom luciferase reporter, luminescence, overnight; inhibition, % at 20 µM; actives 1.7% (n = 360,000); AID 588405;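 active means inhibition of at least 50% at 20 µM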
TWEAK-Fn14 inh = TWEAK-Fn14 signaling inhibition. actives 2% (n = 360,000). inhibition, % at 10 µM. TWEAK-stimulated Fn14 reporter cells, luciferase luminescence, 8 h. AID 1159606; in the data active means inhibition above about 50%
Numbers without * were called inactive; . = not tested or not shown; ! = a repeat was not active. Only some compounds are listed: those with a hit (about 4.1% of all), similar ones and a draw of the others.

SMILES	LMP1 NFkB inh	TROY signal inh	MITF TRPM1 inh	Shn3 inh set2	Peg3 promoter	TWEAK-Fn14 inh
Cc1ccnc(NC(=O)c2ccc(OCC3CCCO3)cc2)c1 (configuration not stated)	45.2*	56.8*	22.4	-0.3	33.4	82.7*
CCOC(=O)C1=C(COC(=O)COc2ccc(C(C)=O)cc2)NC(=O)NC1C (configuration not stated)	-12.2	-7.9	17.2	1.2	10.1	2.9
O=C1C(Cl)=C(Nc2ccc3cn[nH]c3c2)C(=O)c2ccccc21	11.6	-95.2	105.8*	96.5*	97.5*	1.2
O=C(CN(Cc1ccco1)Cc1cccs1)N1CCN(S(=O)(=O)c2cccc(F)c2)CC1	-0.7	4.5	0.6	-3.4	12.9	4.4
C=C1CC(COc2cc(=O)oc3ccccc23)(c2ccccc2)OC1=O (configuration not stated)	67.0*	57.8*	94.1*	97.3*	105.5*	66.5*
CC1(C)CC(NC(=O)c2cc(S(=O)(=O)N3CCOCC3)c(Cl)cc2Cl)CC(C)(C)N1	-1.7	-4.1	-5.2	1.4	-5.6	-20.0
Cc1ccc(-c2nc(S(=O)(=O)c3ccc(C)cc3)c(N3CCOCC3)o2)cc1	-2.5	14.1	-17.6	1.4	5.7	64.8*
O=C(CCCOc1ccc(Cl)cc1Cl)NCCc1ccccn1	29.1	69.4*	1.3	-27.6	33.5	30.6
Nc1[nH]c(C(=O)c2ccccc2)c(-c2ccc(Br)cc2)c1C(=O)c1ccc(Br)cc1	.	18.1	.	.	.	90.9*
C=CS(=O)(=O)c1sc(Cl)c(N2CCOCC2)c1[N+](=O)[O-]	-2.2	33.9	32.5	81.0	106.2*	31.3
CCN(CC)CCNC(=O)CSc1c2c(nc3cc(Cl)ccc13)CCCC2	8.4	14.8	-22.2	84.4	78.2*	7.3
CCN1CCN(c2oc(/C=C/c3ccccc3)nc2C#N)CC1	4.7	52.6*	-27.0	-21.6	-30.4	21.2
Cn1nc([N+](=O)[O-])nc1S(C)(=O)=O	-8.3	17.5	72.0*	11.2	49.3	54.4*
Cc1ccc2c(c1)N(CC(=O)Nc1ccccc1F)C(=O)C(C)O2 (configuration not stated)	5.2	4.9	-7.7	-1.1	11.9	14.3
CNS(=O)(=O)c1ccc2nc(NC(=O)/C=C/c3ccco3)sc2c1	-11.4	7.4	-12.1	-28.7	23.8	9.3
O=C(NC(=S)Nc1cc(-c2nc3ccccc3[nH]2)ccc1Cl)c1ccc2c(c1)OCO2	10.7	53.3*	54.9	25.5	100.4*	87.0*
CC1=NOC(=O)/C1=C\c1ccc(-c2ccc(Br)cc2C(=O)O)o1	-4.2	-15.2	-7.2	-37.9	-0.6	-2.2
CC1=C(CC(=O)O)c2cc(F)ccc2/C1=C/c1ccc(S(C)=O)cc1 (configuration not stated)	0.4	7.6	-8.4	0.4	2.0	9.9
O=C(CCN1C(=O)c2ccccc2C1=O)c1cnc[nH]1	.	-5.2	.	0.7	4.3	7.7
CC1CC2=C(C(=O)O1)C(c1ccc(Cl)cc1)Nc1ccccc1N2 (configuration not stated)	-2.7	15.1	6.0	-3.5	6.4	12.2
Cc1ccc(NS(=O)(=O)c2cc(NC(=O)C(C)Oc3ccccc3)ccc2C)c(C)c1 (configuration not stated)	5.5	23.2	6.1	23.7	26.5	11.4
CCOc1cc(CNCCc2ccc(S(N)(=O)=O)cc2)ccc1OCc1ccc(Cl)cc1	-65.5	29.2	91.9*	90.5*	107.6*	86.1*
Cc1ccc(NC(=O)CSc2nc3cc(C(=O)NCC4CCCO4)ccc3c(=O)n2CC2CCCO2)cc1 (configuration not stated)	2.6	-9.7	.	-6.0	1.8	-16.5
COc1ccc(N(C(=O)c2cccnc2)S(=O)(=O)c2cc(OC)ccc2OC)cc1	3.0	3.2	-2.7	-26.7	22.3	14.9
CCCn1c(=S)[nH]c2cc(C(=O)N3CCCC(C(=O)OCC)C3)ccc2c1=O (configuration not stated)	-18.2	15.8	17.5	39.3	24.0	54.8*
CCCCc1c(CCC)c(=N)c2ccccc2n1C	15.4	2.9	34.5	67.7	16.2	-47.4
CN(C)S(=O)(=O)c1ccc(Cl)c(NC(=O)C2CCN(S(=O)(=O)c3cccs3)CC2)c1	7.8	5.6	0.1	8.1	13.8	6.5
CC1CCCN(c2ccc3nc4ccccc4c(=O)n3n2)C1 (configuration not stated)	23.7	66.1*	19.7	-9.2	-17.8	37.2
CCOC(=O)N1CCN(CC(=O)Nc2ccc([N+](=O)[O-])cc2C(=O)Nc2ccccc2F)CC1	-6.8	13.8	-2.7	11.2	63.7*	20.9
